What all share (conditions): mRNA level, 48 h; actives raise or lower the signal
Read-out in one test: HGF (gene 3082)
As to the kind of experiment: LTEA_HepaRG_HGF: Life Technologies and Expression Analysis (LTEA) Assay for Hepatocyte Growth Facto (HGF) using HepaRG (AID 2283505). In a few lines:
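Gain or loss of HGF mRNA in human HepaRG liver cells after 48 h chemical exposure; eight concentrations up to 100 uM with 0.5% DMSO vehicle, quantified by TaqMan qRT-PCR.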

Read-out in test [1]: Insulin Like Growth Factor 1 (IGF1), IGF1 (gene 3479)
Briefly: LTEA_HepaRG_IGF1: Life Technologies and Expression Analysis (LTEA) Assay for Insulin Like Growth Factor 1 (IGF1) using HepaRG (AID 2283506). In a few lines:
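qRT-PCR readout of IGF1 mRNA, normalized to three housekeeping genes, after 48 h chemical exposure of HepaRG cells. Concentrations: 8-point half-log series, top 100 uM, 0.5% DMSO vehicle. Gain or loss fitted against DMSO baseline.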

Read-out in test [2]: Intercellular Adhesion Molecule 1 (ICAM1), ICAM1 (gene 3383)
Briefly: LTEA_HepaRG_ICAM1: Life Technologies and Expression Analysis (LTEA) Assay for Intercellular Adhesion Molecule 1 (ICAM1) using HepaRG (AID 2283507). In a few lines: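 Gain or loss of transcript in HepaRG hepatic cells is quantified by qRT-PCR after 48 h chemical exposure (up to 100 uM, half-log steps), with DMSO as baseline.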

Read-out in test [3]: Insulin-like growth factor-binding protein 1 (IGFBP1), IGFBP1 (gene 3484)
As to the kind of experiment: LTEA_HepaRG_IGFBP1: Life Technologies and Expression Analysis (LTEA) Assay for Insulin-like growth factor-binding protein 1 (IGFBP1) using HepaRG (AID 2283508). In a few lines:
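mRNA induction or loss was quantified by qRT-PCR after 48 h chemical exposure of human HepaRG cells, with 0.5% DMSO as vehicle and baseline. Concentration-response over eight points up to 100 uM.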

Read-out in test [4]: Interleukin 6 (IL6), IL6 (gene 3569)
Briefly: LTEA_HepaRG_IL6: Life Technologies and Expression Analysis (LTEA) Assay for Interleukin 6 (IL6) using HepaRG (AID 2283509). In short, it runs like this:
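qRT-PCR read-out of IL6 transcript, normalized to three housekeeping genes, after 48 h chemical exposure of HepaRG cells; 8-point half-log series, top 100 uM, 0.5% DMSO vehicle. Bidirectional curve fitting against DMSO baseline.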

Read-out in test [5]: Interleukin 6 Receptor (IL6R), IL6R (gene 3570)
Briefly: LTEA_HepaRG_IL6R: Life Technologies and Expression Analysis (LTEA) Assay for Interleukin 6 Receptor (IL6R) using HepaRG (AID 2283510).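 For AC50: differentiated human HepaRG liver cells in serum-free induction medium; TaqMan qRT-PCR signal normalized to ACTB GAPDH and POLR2A housekeeping genes.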 In short, it runs like this:
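HepaRG, 48 h exposure, 8-pt half-log series, top 100 uM, 0.5% DMSO vehicle, duplicates. Read-out: TaqMan qRT-PCR of IL6R transcript, housekeeping-gene normalized. Gain or loss fitted relative to DMSO baseline.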

Read-out in test [6]: Potassium channel subfamily K member 1 (KCNK1), KCNK1 (gene 3775)
As to the kind of experiment: LTEA_HepaRG_KCNK1: Life Technologies and Expression Analysis (LTEA) Assay for Potassium channel subfamily K member 1 (KCNK1) using HepaRG (AID 2283511). In short, it runs like this: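 HepaRG, 48 h exposure, 8-pt half-log series top 100 uM, 0.5% DMSO vehicle, duplicates. Readout: KCNK1 transcript by qRT-PCR (Fluidigm array), housekeeping-normalized; bidirectional curve fit relative to DMSO baseline.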

Read-out in test [7]: Keratin 19 (KRT19), KRT19 (gene 3880)
As to the kind of experiment: LTEA_HepaRG_KRT19: Life Technologies and Expression Analysis (LTEA) Assay for Keratin 19 (KRT19) using HepaRG (AID 2283512). In a few lines:
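Gene-expression endpoint in the human liver line HepaRG after 48 h exposure to up to 100 uM test chemical with 0.5% DMSO vehicle; KRT19 mRNA by qRT-PCR, analyzed bidirectionally versus DMSO.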

Read-out in test [8]: JUN Transcription Factor, JUN (gene 3725)
Briefly: LTEA_HepaRG_JUN: Life Technologies and Expression Analysis (LTEA) Assay for JUN Transcription Factor using HepaRG (AID 2283513). In a few lines: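 HepaRG, 48 h exposure, 8-pt half-log series top 100 uM, 0.5% DMSO, duplicate. JUN mRNA by qRT-PCR (Fluidigm), housekeeping-normalized (ACTB/GAPDH/POLR2A); bidirectional curve fit vs DMSO baseline.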

Several values for one entry are separate records, joined by “and”; a condition that tells them apart may be missing. Equal values may be shown once. Where a structure was tested more than once in an assay, its records may differ in their call. Activity calls are given as the source filed them. Rule for the calls: active = hit-call score of the fitted dose curve at least 0.9, where 1 is the maximum; inactive = score below 0.9.

Turning to `Cc1cc(Cl)ccc1OCC(=O)O`, the outcome (with HGF (gene 3082); in test [1]; in test [2]; in [3]; in test [4]; in [5]) was inactive. Besides, the call in [6], in test [7] and in [8] was inactive.

Usually AC50 stands for the concentration at which the activity in the assay is half-maximal. As to `CCCC1COC(Cn2cncn2)(c2ccc(Cl)cc2Cl)O1` (stereo not drawn), the AC50 in the test with HGF (gene 3082) was 50 µM (active); in test [1], 25.5 µM (active); in test [2], 77.1 µM (active); in test [3], 34.4 µM (active); in test [4] it was 83.2 µM (active); in test [7], 1.12 µM (active). Moreover, the call in test [5], in test [6] and in [8] was inactive.

As for `CCON=C(CC)C1=C(O)CC(c2c(C)cc(C)cc2C)CC1=O` (stereo not drawn), the outcome (with HGF (gene 3082); in test [1]; in test [2]; in test [3]; in test [4]; in test [5]) was inactive. Further, the outcome in test [6], in [7] and in [8] was inactive.

Take `N#Cc1nn(-c2c(Cl)cc(C(F)(F)F)cc2Cl)c(N)c1S(=O)C(F)(F)F` (stereo not drawn): the AC50 is 90.3 µM (active) with HGF (gene 3082); 13.4 µM (active) in test [1]; 47.7 µM (active) in test [3]; 44.8 µM (active) in [4]; 91.4 µM (active) in test [5]; 12.6 µM (active) in [7]. The AC50 in test [8] is 50.2 µM (active). In addition, the outcome in test [2] and in test [6] was inactive.

Regarding `CO/C=C(/C(=O)OC)c1ccccc1Oc1cc(Oc2ccccc2C#N)ncn1`, the call (with HGF (gene 3082); in [5]; in test [6]; in [8]) was inactive. The AC50 was 79.8 µM (active) and 62.8 µM (active) and 74 µM (active) in test [1]; 83.5 µM (active) and 87.8 µM (active) and 88.9 µM (active) in test [2]; 63.6 µM (active) and 72.5 µM (active) and 76.7 µM (active) in [3]; 81.4 µM (active) and 80.9 µM (active) and 82.8 µM (active) in [4]; 61.1 µM (active) and 37.1 µM (active) and 50 µM (active) in test [7].

Regarding `COC(=O)c1ccccc1C(=O)OC`, the molecule was classed as inactive (in the test with HGF (gene 3082); in [1]; in test [2]; in test [3]; in [4]; in [5]). The result in test [6], in [7] and in [8] was inactive.

For `COP(=S)(OC)Oc1nc(Cl)c(Cl)cc1Cl`, the call (in the test with HGF (gene 3082); in test [1]; in [2]; in test [3]; in test [4]; in test [5]) was inactive. Also, the call in test [6], in test [7] and in [8] was inactive.

Turning to `C=CCC1=C(C)C(OC(=O)C2C(C=C(C)C)C2(C)C)CC1=O` (stereo not drawn), the result (in the test with HGF (gene 3082); in [2]; in [3]; in test [4]; in [5]; in test [6]) was inactive. Also, in [8], the molecule was classed as inactive. The AC50 is 79.6 µM (active) and 72 µM (active) and 50 µM (active) in [1]; 50 µM (active) and 74.3 µM (active) in [4]; 50 µM (active) and 88.1 µM (active) and 40.4 µM (active) in [7].

As for `COP(N)(=O)SC` (stereo not drawn), the outcome (in the test with HGF (gene 3082); in [1]; in test [2]; in [3]; in [4]; in test [5]) was inactive. Besides, the result in test [6], in [7] and in [8] was inactive.

As to `CCCCNC(=O)n1c(NC(=O)OC)nc2ccccc21`, the call (with HGF (gene 3082); in test [1]; in [2]; in [3]; in test [4]; in [5]) was inactive. Further, the outcome in test [6], in [7] and in test [8] was inactive.

On to `CC(C)Oc1cc(-n2nc(C(C)(C)C)oc2=O)c(Cl)cc1Cl`, for which the molecule was called inactive (in the test with HGF (gene 3082); in test [2]; in test [4]; in test [5]; in [6]; in test [8]). Further, the results for the AC50 in test [1], in test [3] and in [7] were 28.7 µM (active), 76.8 µM (active) and 50 µM (active), respectively.

In the case of `CON(C)C(=O)Nc1ccc(Cl)c(Cl)c1`, the call (with HGF (gene 3082); in [2]; in test [4]; in test [5]; in [6]; in test [8]) was inactive. The AC50 in test [1] is 50 µM (active); in [3], 50 µM (active); in [7] it was 48.5 µM (active).

With `CC1COC(Cn2cncn2)(c2ccc(Oc3ccc(Cl)cc3)cc2Cl)O1` (stereo not drawn), the molecule was classed as inactive (with HGF (gene 3082); in [5]). For the same molecule, the AC50 in test [1] is 12.1 µM (active); in test [2] it was 26.2 µM (active); in test [3] it was 19 µM (active); in test [4], 31.9 µM (active); in [6], 33.1 µM (active); in test [7], 12.9 µM (active). Further, the AC50 in test [8] is 62.4 µM (active).

These data come from PubChem BioAssay (EPA / NIEHS).
